# Assay results published in PubChem BioAssay (NCATS).
# Values joined by “and” are separate entries in the source; they are usually repeats but may differ in a detail not shown here. Identical values can stand only once. Inconclusive results are not listed. Active and inactive are the calls of the source. Calls come from the whole dose curve.
# Test: qHTS Assay for Lipid Storage Modulators (AID 1519); for activity change, negative = inhibition: % is set by controls: 0 for no effect and ±100 for the full control effect
# Conditions: Drosophila S3 cells, BODIPY lipid droplet/cell ratio, laser cytometry; at 25.7 µM (top of the series); cells loaded with oleic acid
# Summary of the method: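 Cells seeded at 5,000 per well were treated with compounds over a concentration series and loaded with oleic acid (400 uM, as added). Lipid droplet fluorescence (488 nm excitation, 500-530 nm channel) was read by laser-scanning cytometry and normalized to 20 uM Triacsin C.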
row,SMILES,"activity change, negative = inhibition"
1,CC(=O)Oc1cc(C(C)C)c(OCCN(C)C)cc1C,-0.785% (inactive)
2,NC(=O)N1c2ccccc2C=Cc2ccccc21,-0.889% (inactive)
3,COc1cc(C(=O)OCCCN2CCCN(CCCOC(=O)c3cc(OC)c(OC)c(OC)c3)CC2)cc(OC)c1OC,-0.679% (inactive)
4,COc1cc(Cc2cnc(N)nc2N)cc(OC)c1OC,-1.74% (inactive)
5,C[N+](C)(C)CCOC(N)=O,1.99% (inactive)
6,Cc1scc2c1N(C(=O)CN1CCN(C)CC1)c1ccccc1NC2=O,-2.57% (inactive)
7,COc1ccc(CN(CCN(C)C)c2ccccn2)cc1,1.57% (inactive)
8,O=C1NCN(c2ccccc2)C12CCN(CCCC(c1ccc(F)cc1)c1ccc(F)cc1)CC2,-8.24% (inactive)

# Same assay, conditions: Drosophila S3 cells, BODIPY lipid droplet/cell ratio, laser cytometry; at 57.5 µM (top of the series); cells loaded with oleic acid
row,SMILES,"activity change, negative = inhibition"
1,CO[C@@]1(NC(=O)CSCC#N)C(=O)N2C(C(=O)O)=C(CSc3nnnn3C)CS[C@@H]21,0.161% (inactive)
2,Nc1c2c(nc3ccccc13)CCCC2O (stereo unspecified),0.679% (inactive) and 0.738% (inactive)
3,c1cc(CN2CCCCC2)cc(OCCCNc2nc3ccccc3s2)c1,-4.93% (inactive)
4,Cc1nc2sccn2c(=O)c1CCN1CCC(=C(c2ccc(F)cc2)c2ccc(F)cc2)CC1,-1.04% (inactive)
5,CNC1(C)C2CCC(C2)C1(C)C (stereo unspecified),2.62% (inactive)
6,Cc1nc2ccccn2c(=O)c1CCN1CCC(C(=O)c2ccc(F)cc2)CC1,16.1% (inactive)
7,OC(CCN1CCCCC1)(c1ccccc1)C1CCCCC1 (stereo unspecified),1.74% (inactive)
8,CCN(CC)CCNC(=O)c1ccc(NC(C)=O)cc1,5.92% (inactive) and 1.04% (inactive)
9,CCOC(=O)C1=C(C)NC(C)=C(C(=O)OC)C1c1cccc([N+](=O)[O-])c1 (stereo unspecified),1.63% (inactive)
10,O=c1[nH]c(=O)n([C@H]2C[C@H](O)[C@@H](CO)O2)cc1Br,-1.72% (inactive) and -8.79% (inactive)
11,c1ccc2c(c1)CCCC2C1=NCCN1 (stereo unspecified),9.7% (inactive) and 1.83% (inactive)
12,CCN1CCc2nc(N)oc2CC1,0.659% (inactive)
13,CC(=O)OC(C)C[N+](C)(C)C (stereo unspecified),7.3% (inactive)
14,COCCOC(=O)C1=C(C)NC(C)=C(C(=O)OC(C)C)C1c1cccc([N+](=O)[O-])c1 (stereo unspecified),10.8% (inactive) and 3.42% (inactive)
15,FC(F)(F)c1ccccc1-n1ccnc1,7.35% (inactive)
16,Cc1scc2c1N(C(=O)CN1CCN(C)CC1)c1ccccc1NC2=O,0.86% (inactive) and 1.7% (inactive) and 0.0907% (inactive)
17,Fc1ccc(C(c2ccc(F)cc2)N2CCN(C/C=C/c3ccccc3)CC2)cc1,-1.34% (inactive)
18,COc1ccc(CN(CCN(C)C)c2ccccn2)cc1,2.66% (inactive) and 4.86% (inactive) and -0.667% (inactive)
19,NC/C=C/C(=O)O,6.98% (inactive)
20,CC(C)COCC(CN(Cc1ccccc1)c1ccccc1)N1CCCC1 (stereo unspecified),2.08% (inactive)
21,COCCc1ccc(OCC(O)CNC(C)C)cc1 (stereo unspecified),2.43% (inactive)
22,OCCN1CCN(CCCN2c3ccccc3C=Cc3ccccc32)CC1,-1.21% (inactive)
23,CC(N=C(NC#N)Nc1ccncc1)C(C)(C)C (stereo unspecified),13.9% (inactive) and 0.102% (inactive)
24,CCCN(CCC)C(=O)C(CCC(=O)O)NC(=O)c1ccccc1 (stereo unspecified),2.72% (inactive)
25,CCN1CCC[C@H]1CNC(=O)c1c(O)c(Cl)cc(Cl)c1OC,1.67% (inactive) and 3.44% (inactive)
26,CC(C(=O)O)c1ccc(CC2CCCC2=O)cc1 (stereo unspecified),-1.18% (inactive)

# Same assay, conditions: Drosophila S3 cells, BODIPY lipid droplet/cell ratio, laser cytometry; measured here: cell count channel max response; cells loaded with oleic acid
row,SMILES,max response
1,CO[C@@]1(NC(=O)CSCC#N)C(=O)N2C(C(=O)O)=C(CSc3nnnn3C)CS[C@@H]21,-28.1%
2,CC(=O)Oc1cc(C(C)C)c(OCCN(C)C)cc1C,-9.94%
3,NC(=O)N1c2ccccc2C=Cc2ccccc21,-0.817%
4,Nc1c2c(nc3ccccc13)CCCC2O (stereo unspecified),14.7% and -14.6%
5,c1cc(CN2CCCCC2)cc(OCCCNc2nc3ccccc3s2)c1,18.9%
6,Cc1nc2sccn2c(=O)c1CCN1CCC(=C(c2ccc(F)cc2)c2ccc(F)cc2)CC1,26.4%
7,CNC1(C)C2CCC(C2)C1(C)C (stereo unspecified),45.4%
8,COc1cc(C(=O)OCCCN2CCCN(CCCOC(=O)c3cc(OC)c(OC)c(OC)c3)CC2)cc(OC)c1OC,11.7%
9,Cc1nc2ccccn2c(=O)c1CCN1CCC(C(=O)c2ccc(F)cc2)CC1,7.37%
10,OC(CCN1CCCCC1)(c1ccccc1)C1CCCCC1 (stereo unspecified),-10.4%
11,CCN(CC)CCNC(=O)c1ccc(NC(C)=O)cc1,-2.69% and -11.3%
12,COc1cc(Cc2cnc(N)nc2N)cc(OC)c1OC,-1.95%
13,CCOC(=O)C1=C(C)NC(C)=C(C(=O)OC)C1c1cccc([N+](=O)[O-])c1 (stereo unspecified),-3.59%
14,O=c1[nH]c(=O)n([C@H]2C[C@H](O)[C@@H](CO)O2)cc1Br,5.46% and -18.7%
15,c1ccc2c(c1)CCCC2C1=NCCN1 (stereo unspecified),6.5% and -25.5%
16,CCN1CCc2nc(N)oc2CC1,-8.22%

row,SMILES,max response
1,CC(=O)OC(C)C[N+](C)(C)C (stereo unspecified),18.4%
2,COCCOC(=O)C1=C(C)NC(C)=C(C(=O)OC(C)C)C1c1cccc([N+](=O)[O-])c1 (stereo unspecified),12.3% and 59.2%
3,FC(F)(F)c1ccccc1-n1ccnc1,11%
4,C[N+](C)(C)CCOC(N)=O,10.4%
5,Cc1scc2c1N(C(=O)CN1CCN(C)CC1)c1ccccc1NC2=O,-8.48% [middle of 4 runs]
6,Fc1ccc(C(c2ccc(F)cc2)N2CCN(C/C=C/c3ccccc3)CC2)cc1,15.3%
7,COc1ccc(CN(CCN(C)C)c2ccccn2)cc1,5.42% [middle of 4 runs]
8,NC/C=C/C(=O)O,5.6%
9,CC(C)COCC(CN(Cc1ccccc1)c1ccccc1)N1CCCC1 (stereo unspecified),20%
10,COCCc1ccc(OCC(O)CNC(C)C)cc1 (stereo unspecified),-17.2%
11,OCCN1CCN(CCCN2c3ccccc3C=Cc3ccccc32)CC1,45.9%
12,CC(N=C(NC#N)Nc1ccncc1)C(C)(C)C (stereo unspecified),1.72% and -23.9%
13,CCCN(CCC)C(=O)C(CCC(=O)O)NC(=O)c1ccccc1 (stereo unspecified),19.5%
14,CCN1CCC[C@H]1CNC(=O)c1c(O)c(Cl)cc(Cl)c1OC,12.1% and 6.79%
15,CC(C(=O)O)c1ccc(CC2CCCC2=O)cc1 (stereo unspecified),-27.7%
16,O=C1NCN(c2ccccc2)C12CCN(CCCC(c1ccc(F)cc1)c1ccc(F)cc1)CC2,-19.4%
